CDK5 inh: blocks human CDK5/p35 kinase activity | Q00535+Q15078 | Recombinant CDK5/p35, ADP-Glo luminescence, 60 min | inhibition, % at 10 µM | hit rate 0.01% among 330,000;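 active means highest replicate inhibition of at least 50% and at least 75% of replicates reaching 50%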
Target sequence (Q00535 whole entry, looked up): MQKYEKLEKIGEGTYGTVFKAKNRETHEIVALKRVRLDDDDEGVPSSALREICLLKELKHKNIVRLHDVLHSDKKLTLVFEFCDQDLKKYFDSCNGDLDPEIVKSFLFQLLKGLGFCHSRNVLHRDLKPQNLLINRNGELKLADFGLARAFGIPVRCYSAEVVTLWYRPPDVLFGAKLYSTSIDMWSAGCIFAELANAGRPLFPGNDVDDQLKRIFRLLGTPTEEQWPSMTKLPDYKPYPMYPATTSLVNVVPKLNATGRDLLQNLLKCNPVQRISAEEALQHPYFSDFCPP
Target sequence (Q15078 whole entry, looked up): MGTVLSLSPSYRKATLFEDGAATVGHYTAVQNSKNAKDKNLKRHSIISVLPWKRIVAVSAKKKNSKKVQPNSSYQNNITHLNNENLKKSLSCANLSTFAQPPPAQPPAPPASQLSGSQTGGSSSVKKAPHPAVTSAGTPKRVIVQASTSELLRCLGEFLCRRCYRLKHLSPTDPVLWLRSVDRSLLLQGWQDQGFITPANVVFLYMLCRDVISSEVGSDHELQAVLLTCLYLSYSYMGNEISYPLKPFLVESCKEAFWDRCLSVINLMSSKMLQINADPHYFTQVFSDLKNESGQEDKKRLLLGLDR
Casp6 inh: blocks human caspase-6 cleavage activity; P55212; purified caspase-6, Z-VEID-R110 cleavage fluorescence; inhibition, % at 12.5 µM; hit rate 0.53% among 350,000;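 active means mean inhibition across replicates at least about 35%, with every replicate also reaching that limit, limit read from the data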
ALR inh: human ALR oxidase inhibition via reduced H2O2. P55789. purified ALR, DTT oxidation, H2O2 HRP-luminol luminescence. inhibition, % (test concentration not listed). AID 485317. hit rate 3.8% among 290,000;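 active means mean replicate inhibition above about 79%, with every replicate also reaching it, limit read from the data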
NSD2 HMT inh: inhibitors of human histone methyltransferase NSD2; O96028; NSD2 peptide methylation, AlphaScreen, 120 min; inhibition, % at 12.5 µM; hit rate 0.54% among 310,000; AID 743445; in the data active means inhibition above about 50%
Mot1-301 SUMO: blocks SUMOylation pathway, rescuing yeast Mot1-301 growth; S. cerevisiae Mot1-301 growth rescue, ATP luminescence, 38.5C; percent above DMSO median, 100 means doubled; growth rescue, % at 18.8 µM; hit rate 1% among 320,000;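 active means every valid replicate shows activation above 250% relative to neutral control wells; inactive means the rest, any valid replicate at or below 250%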
Glyco luc inh: blocks N-linked glycosylation in D54 reporter cells; reporter increase, % at 12.5 µM; AID 588692; D54 ERlucT glycosylation luciferase reporter, 24 h; percent of 100 nM tunicamycin response; hit rate 0.23% among 360,000;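 active means mean luciferase reporter signal, scaled so untreated is 0 and the glycosylation-blocking control 100, at or above a set limit in every replicate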;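 further: luciferase carries N-glycosylation sites so blocking glycosylation raises the light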
Yeast Mot1 SUMO: inhibits SUMO pathway, affecting Mot1-301 yeast growth; 2,300 tested, under 10 active; AID 493004; S. cerevisiae Mot1-301 galactose growth, ATP luminescence, 24 h; -100 = growth of slx-deleted rescue strain; shares compounds with Mot1-301 SUMO; growth activity, percent, % at 42 µM;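 active means Signal drops as the depositor expects, and the fitted half-maximal dose is no more than ten times the top valid tested dose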;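 further: more negative values mean stronger growth rescue toward the control strain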
Numbers stand for hits. Only some compounds are listed: those with a hit (about 3.9% of all), similar ones and a draw of the others.

`Oc1c(Br)cc(Br)cc1/C=N/N1CCN(Cc2ccccc2)CC1` gave CDK5 inh inactive, NSD2 HMT inh inactive, Mot1-301 SUMO 842.5, Glyco luc inh inactive and Yeast Mot1 SUMO inactive.
`NCC(O)c1ccc(O)c(O)c1` (configuration not stated) gave CDK5 inh inactive, Casp6 inh inactive and Glyco luc inh inactive.
Screening CCCCC(=O)Nc1nnc(/C=C/c2ccc(OC)cc2)s1 returned CDK5 inh inactive, ALR inh inactive, NSD2 HMT inh inactive, Mot1-301 SUMO 713.9, Glyco luc inh inactive and Yeast Mot1 SUMO inactive.
`COc1ccccc1OCCCn1cc(C#N)c2ccccc21` gave CDK5 inh inactive, ALR inh inactive, NSD2 HMT inh inactive, Mot1-301 SUMO 832.2, Glyco luc inh inactive and Yeast Mot1 SUMO inactive.
Screening Cc1nn(C)c(Cl)c1CN1CCN(CCC(C)C)C(CCO)C1 (configuration not stated) returned CDK5 inh inactive, Casp6 inh inactive, NSD2 HMT inh inactive, Mot1-301 SUMO active, Glyco luc inh inactive and Yeast Mot1 SUMO inactive.
CCN(CC)CCNc1ccc(CO)c2sc3ccccc3c(=O)c12 was read as CDK5 inh inactive, Casp6 inh inactive, ALR inh inactive, Mot1-301 SUMO inactive and Glyco luc inh inactive.
For CN1C(=O)/C(=C/c2ccc(OCc3ccccc3F)cc2)NC1=S the results were CDK5 inh inactive, Casp6 inh inactive, ALR inh inactive, NSD2 HMT inh inactive, Mot1-301 SUMO 375, Glyco luc inh inactive and Yeast Mot1 SUMO inactive.
`O=C(C[C@@H]1CC[C@@H](NC(=O)c2ccc3c(c2)OCO3)[C@@H](CO)O1)NCc1ccc(F)cc1` gave Casp6 inh inactive.
`C[C@@H]1CN([C@@H](C)CO)C(=O)c2cc(NS(C)(=O)=O)ccc2O[C@@H](C)CCCCO[C@H]1CN(C)C(=O)c1ccccc1` gave Casp6 inh inactive.
For CO[C@H](CN(C)C(=O)c1ccccc1F)[C@H](C)CN([C@@H](C)CO)S(=O)(=O)c1ccc(Cl)cc1 the results were Casp6 inh inactive.
`C[C@H](CO)N1C[C@H](C)[C@@H](CN(C)S(=O)(=O)c2ccccc2)Oc2ccc(NC(=O)CCCN(C)C)cc2CC1=O` gave Casp6 inh inactive.
`O=C(NCc1nnc(SCC(=O)N2CCc3ccccc32)o1)c1ccco1` gave CDK5 inh inactive, Casp6 inh inactive, ALR inh inactive, NSD2 HMT inh inactive, Mot1-301 SUMO inactive and Glyco luc inh inactive.
CCn1c(=O)n(CC)c2cc(NC(=O)c3ccccc3Cl)ccc21 was read as CDK5 inh inactive, Casp6 inh inactive, ALR inh inactive, NSD2 HMT inh inactive, Mot1-301 SUMO 405.9, Glyco luc inh inactive and Yeast Mot1 SUMO inactive.
Screening COC(=O)c1cc(=O)nc2sc3cc(OC)ccc3n12 returned CDK5 inh inactive, ALR inh inactive, NSD2 HMT inh inactive, Mot1-301 SUMO inactive and Glyco luc inh inactive.
COc1ccc(S(=O)(=O)NCC(=O)N(CC(=O)NCc2ccco2)Cc2ccccc2)cc1 was read as CDK5 inh inactive, Casp6 inh inactive, ALR inh inactive, NSD2 HMT inh inactive, Mot1-301 SUMO 642.2, Glyco luc inh inactive and Yeast Mot1 SUMO inactive.
`CCN(CC)CCCNC(=O)CSc1c2c(nc3cc(Cl)ccc13)CCCC2` gave CDK5 inh inactive, Casp6 inh inactive, ALR inh inactive, NSD2 HMT inh inactive, Mot1-301 SUMO inactive and Glyco luc inh inactive.
Screening N#CC1=C(SCC(N)=O)NC(=O)CC1c1ccccc1Cl (configuration not stated) returned CDK5 inh inactive, Casp6 inh inactive, ALR inh inactive, Mot1-301 SUMO 613, Glyco luc inh inactive and Yeast Mot1 SUMO inactive.
O=S(=O)(Cc1cc(-c2ccccc2)no1)c1ccccc1 was read as CDK5 inh inactive, Casp6 inh inactive, NSD2 HMT inh inactive, Mot1-301 SUMO 642.6, Glyco luc inh inactive and Yeast Mot1 SUMO inactive.
`COc1ccc(-c2csc(C3=C(O)CN(Cc4ccc(Cl)cc4)C3=N)n2)cc1OC` gave CDK5 inh inactive, Casp6 inh inactive, ALR inh inactive, NSD2 HMT inh inactive, Mot1-301 SUMO inactive and Glyco luc inh inactive.

Assay outcomes deposited in PubChem by Broad Institute.
